# Data: PubChem BioAssay AID652104 (National Center for Advancing Translational Sciences (NCATS), 2013)
# About 7,200 (1.8%) of roughly 410,000 compounds were called active. Entries that show only a call come without a potency. Roughly 7% stayed inconclusive and do not appear here. This is one part of a sample in which actives are shown more often than they occur. The call rests on the fitted dose curve; in most records, active means well fitted activation curve with a large enough effect; inconclusive means small, poorly fitted or top-dose-only effect, or another doubt; inactive means no such curve, though single readings can be large or run the other way.
# Assay: qHTS of TDP-43 Inhibitors; further: nearly all actives have a fitted effect of over 50% in size
# Conditions: TDP-43 expressing yeast growth rescue, BacTiter-Glo, 24 h; series mostly up to 46.1 µM
# Excerpt: The goal of this project is to identify new chemical probes capable of reversing the toxicity associated with TDP-43 which is associated with frontotemporal lobar degeneration and amyotrophic lateral sclerosis. These compounds will provide a complementary approach to deciphering the tangled mechanisms of toxicity and protection that we have uncovered through genome-wide genetic screens and are beginning to uncover in a large-scale proteomics analysis with mass spectroscopy.
# To this end, a miniaturized assay was developed to be screened against the Molecular Libraries Small Molecule Repository (MLSMR) to discover TDP-43 inhibitors. Please note that in the set-up this yeast-based assay compounds that inhibit as TDP-43, have a read-out as activators.
# NIH Chemical Genomics Center [NCGC]
# NIH Molecular Libraries Probe Centers Network [MLPCN]
# Assay Submitter (PI): Susan Lindquist, Whitehead Institute/MIT
# Dispense 2.5 microL yeast galactose medium per 1536-well plate, pin compound, dispense 2.5 microL TDP-43 expressing yeast in galactose medium at OD600=0.02 (pregrown in raffinose medium to mid-log phase) per well, incubate for 24 hr at 30 deg C, and cell growth will be measured using 5 microL of Bactiter/Glo reagent to entire plate and read using Luminescence Protocol in ViewLux.
# Potency means the concentration at half of the fitted maximal effect.
Structure (SMILES),Potency,growth rescue (activation)
CCC(=O)c1cc(F)ccc1OCC(=O)Nc1ccc2c(c1)OCCO2,inactive,
Cc1cccc(Cn2c(CN3CCC(C(=O)NCc4ccccc4Cl)CC3)cc3ccccc32)c1,inactive,
CC(C)CC(=O)NC(=S)NNC(=O)c1cccc([N+](=O)[O-])c1,,-4.92% [at 9.22 µM] (inactive)
O=C(NCc1ccc(Cl)cc1)c1cc2c(nc3sccn32)s1,inactive,
COC(=O)c1cc2occc2n1Cc1nc(-c2ccc(C)cc2)oc1C,inactive,
O=C1OC(OC(=O)c2ccccc2Br)C(N2CCOCC2)=C1Cl (stereo not given),inactive,
O=C(Nc1ccc2nc(SCC(=O)N3CCCc4ccccc43)sc2c1)c1ccc(Cl)cc1,inactive,
COC(=O)C1NN=C(C(=O)c2ccc(Br)cc2)C1c1cccc(Br)c1 (stereo not given),25.1 µM (active),
O=C(c1ccccc1)c1ccc(OC(=O)N2CCCC2)cc1,11.2 µM (active),
Cc1ccc2nc3c(cc(C(=O)NC4CCCCC4)c(=N)n3C(C)C)c(=O)n2c1,inactive,
COc1ccc(CNC(=O)CSCc2nc(-c3ccccc3F)oc2C)cc1,inactive,
Cn1c(=O)c(C(=O)O)nn(-c2ccccc2)c1=O,inactive,
COCCCNC(=S)N1CCCC(c2nc3cc(C)c(C)cc3[nH]2)C1 (stereo not given),,-14.1% [at 0.397 µM] (inactive)
COc1ccc(CNc2nc(-c3ccc(Cl)cc3)nn2S(=O)(=O)c2ccc(C)cc2)cc1,inactive,
CCCC(=O)Nc1ccc(NC(=O)c2sc3ccccc3c2Cl)cc1,inactive,
CCCCn1c(=S)[nH]c2ccccc2c1=O,14.1 µM (active),
Cc1ccc2nc(COc3cccc(NC(=O)c4cccc(Cl)c4)c3)cc(=O)n2c1,inactive,
CCCCCNC(=O)C(c1ccc(OC)cc1)n1c(=O)c(-c2ccccc2)nc2ccccc21 (stereo not given),inactive,
Cc1ccc(C=O)c([B-](F)(F)F)c1,11.2 µM (active),
COc1ccc(-c2cn3c(C)c(C(=O)Nc4cc(C)cc(C)c4)sc3n2)cc1,inactive,
Cc1ccc(C(=O)Nc2c(C(=O)NC(C)(C)C)oc3ccccc23)cc1,inactive,
O=C(Oc1cccc(C(=S)N2CCOCC2)c1)c1cccc(Cl)c1,12.6 µM (active),
CC(=O)Nc1ccc(NC(=O)CSc2nnnn2-c2ccccc2F)cc1,inactive,
CC1CCCCN1Cc1c(O)ccc2c(=O)c(-c3cccc(Cl)c3)c(C(F)(F)F)oc12 (stereo not given),inactive,
COc1ccc(CNC(=O)c2cc3c(-c4ccccc4F)nn(C)c3s2)c(OC)c1,inactive,

Structure (SMILES),Potency,growth rescue (activation)
CC1(C(=O)NCc2ccco2)Cc2c(-c3ccc4c(c3)OCO4)ccnc2O1 (stereo not given),inactive,
CCc1cc2c(cc3c(=O)n(CC(=O)N4CCN(c5cc(Cl)ccc5C)CC4)ncn32)s1,inactive,
CCS(=O)(=O)N1CCc2cc(C(=O)NCc3ccc(C)cc3)ccc21,inactive,
CC1CC(=O)N(CC(=O)Nc2cccc(Cl)c2)c2ccccc2S1(=O)=O (stereo not given),inactive,
COc1cc(C(c2c(NC(=O)c3ccco3)sc(C)c2C)N2CCOCC2)cc(OC)c1OC (stereo not given),inactive,
CC(NC(=S)Nc1ccccc1)C(c1cccs1)N1CCOCC1 (stereo not given),inactive,
CCOc1cc(C2C(C(=O)Nc3ccc(OC)cc3)=C(C)Nc3nc(SC)nn32)ccc1O (stereo not given),inactive,
Cc1oc2ncnc(N3CCOCC3)c2c1C(=O)NCCc1ccccc1,inactive,
Clc1ncn(CCOc2ccccc2)c1Cl,17.8 µM (active),
CCOC(=O)Cc1csc(SCC(=O)NC(C)C23CC4CC(CC(C4)C2)C3)n1 (stereo not given),22.4 µM (active),
COc1ccc(-c2nc3ccccc3o2)cc1NC(=O)c1cc([N+](=O)[O-])ccc1N1CCOCC1,inactive,
O=C1CC(c2cccc(Cl)c2)CC(O)=C1C=Nc1ccccc1 (stereo not given),inactive,
CC(=O)OC1=C(C(C)=O)N(Cc2ccccc2)S(=O)(=O)c2ccccc21,35.5 µM (active),
Fc1ccc2nc(Nc3nc4c(s3)CCCC4)sc2c1,2.24 µM (active),
COc1cc(NC(=O)Cn2nc(-c3ccc(C)c(C)c3)ccc2=O)cc(OC)c1,inactive,
O=C(Oc1ccc(C(=S)N2CCOCC2)cc1)c1ccc(F)cc1,7.08 µM (active),
CCN1CCN(Cc2c(O)ccc3oc(C)c(C(=O)Nc4ccc(C)cc4C)c23)CC1,inactive,
Cc1nc(-c2ccc(F)cc2)c(CC(=O)N2CCN(S(=O)(=O)c3ccc(F)cc3)CC2)s1,inactive,
CC1CCCN(c2nc3c(S(=O)(=O)c4ccc(C(C)C)cc4)nnn3c3ccsc23)C1 (stereo not given),inactive,
CC(C)(C)c1ccc(OCC(=O)N2CCC(c3nc4ccccc4s3)CC2)cc1,inactive,
CCC(=O)N1CCc2cc(S(=O)(=O)NC(Cc3ccccc3)C(=O)NCc3ccc(C)cc3)ccc21 (stereo not given),inactive,
CCOCCCNC(=O)c1c(NC(=O)Cc2coc3c(C)c(C)ccc23)sc2c1CCC2,inactive,
Cc1cc(=O)c2cc(C(=O)Nc3cccc(C)c3C)ccc2[nH]1,,0% [at 9.22 µM] (inactive)
Cc1ccc(-c2noc(-c3nnn(-c4cccc(C(F)(F)F)c4)c3N)n2)cc1,inactive,
CC(C)(C)NC(=O)Cn1cnc2cc([N+](=O)[O-])ccc2c1=O,inactive,

Structure (SMILES),Potency,growth rescue (activation)
Cc1ccc(S(=O)(=O)n2nc(-c3ccc(Cl)cc3)nc2NCc2ccccc2)cc1,inactive,
CC(C)Oc1cc(F)ccc1-c1cc(C(=O)Nc2cccc(Cl)c2)[nH]n1,inactive,
CCn1c2ccccc2c2cc(CC(N)=O)ccc21,inactive,
CCOc1ccc(NC(=O)C(CC(C)C)N2Cc3ccccc3C2=O)cc1 (stereo not given),inactive,
COc1ccc(-c2nn(CC(=O)NC3CCCC3)c3c2cnc2ccc(F)cc23)cc1,inactive,
Cc1nn(C)c2c1c(C(F)(F)F)cc(=O)n2C(C)C(=O)NCc1ccc(Cl)cc1 (stereo not given),inactive,
Cc1ccccc1OCC(=O)Nc1ccc(N2CCN(C(=O)C(C)C)CC2)c(Cl)c1,25.1 µM (active),
CCCCc1ccc(NC(=O)NCc2cccnc2)cc1,inactive,
COc1ccc(Cl)cc1NC(=O)c1oc(C)nc1C,inactive,
COc1ccc(-c2nc(S(=O)(=O)c3ccccc3)c(N3CCCCC3)o2)cc1,inactive,
COC(=O)c1ccc(-c2nc3cc(NC(C)=O)ccc3o2)cc1,inactive,
COc1ccc(-c2noc(CSc3nnc(-c4ccccc4)n3-c3ccc(F)cc3)n2)c(OC)c1,inactive,
Cc1nc(Cl)cc(N/N=C/c2ccccc2)n1,7.94 µM (active),
O=C(c1ccccc1F)N1CCC(c2nc3c(nnn3Cc3cccc(F)c3)c(=O)[nH]2)CC1,inactive,
COc1ccc(NC(=O)c2cc3cc(C)ccc3n2C)cc1,,2.24% [at 9.22 µM] (inactive)
O=S(=O)(Nc1ccc(OC(F)(F)F)cc1)c1cccc2nonc12,11.2 µM (active),
O=C(Nc1cc(-c2nc3ccccc3o2)ccc1Cl)c1cc([N+](=O)[O-])ccc1N1CCOCC1,inactive,
CCOc1ccc(N(CC)C(=O)c2noc3c2COc2ccc(C)cc2-3)cc1,inactive,
COc1ccc(CNc2nc(-c3ccc(Cl)cc3)cc(C(F)(F)F)n2)cc1,inactive,
C=Cc1ccc(Cn2c(C(=O)OC)cc3sc(C)cc32)cc1,inactive,
COc1ccc(-c2cn3nc(N4CCC(C(=O)Nc5cccc(C)c5C)CC4)sc3n2)cc1,inactive,
CCC(=O)N1CCc2cc(S(=O)(=O)NC(Cc3ccccc3)C(=O)NCc3ccccc3)ccc21 (stereo not given),inactive,
C#Cc1cc(N2CCN(C(=O)c3ccoc3)CC2)n2nc(-c3cccc(Cl)c3)cc2n1,22.4 µM (active),
COc1cc(OC)c(NC(=O)c2cc(S(=O)(=O)N3CCCC3)cn2C)cc1Cl,inactive,
O=C(Nc1cccc2cccnc12)c1cccc(Cl)c1,14.1 µM (active),

Structure (SMILES),Potency,growth rescue (activation)
CCOC(=O)c1ccc(NC(=O)CCS(=O)(=O)c2ccc3c(c2)oc(=O)n3C)cc1,inactive,
O=C(NCCc1ccccn1)c1ccc(COc2ccccc2)o1,inactive,
Cc1cc(OCc2ccc(C(=O)Nc3ccc(C(=O)O)cc3)o2)ccc1Cl,inactive,
COc1ccc(-c2nc(CCNC(=O)c3ccc(Br)o3)cs2)cc1,12.6 µM (active),
Cc1cc2nc(C(F)(F)F)cc(-c3cccs3)n2n1,inactive,
COc1ccc(SCc2cc(=O)c3ccc(C)c(C)c3[nH]2)cc1,inactive,
COc1ccc(-c2cc(-c3ccc(F)cc3)nc3c2COc2ccccc2-3)cc1,inactive,
CCc1ccc(NC(=O)c2cc(S(=O)(=O)NC3CCCCCC3)ccc2F)cc1,inactive,
O=C(Nc1cc(C(F)(F)F)ccc1Cl)c1nc2ccccc2nc1N1CCCCC1,inactive,
S=c1[nH]nc(Nc2ccccc2)s1,inactive,
CC1CC2=C(CC1/C=N/NC(N)=S)C(C)(C)CCC2 (stereo not given),22.4 µM (active),
CCCn1nc(C(=O)OCc2nc(N)nc(Nc3ccccc3C)n2)c2ccccc2c1=O,inactive,
CC1(C(=O)NS(=O)(=O)c2ccccc2)CCN1C(=O)c1ccccc1 (stereo not given),inactive,
CCOC(=O)c1cc(-c2ccc(OC)c(S(=O)(=O)Nc3ccc(OC)cc3OC)c2)on1,inactive,
O=C(NC1CC(=O)N(c2ccc(F)cc2)C1)c1cccs1 (stereo not given),inactive,
CCCn1c2ccccc2c2cnn(CC(=O)NCCCOC(C)C)c(=O)c21,inactive,
CC(=O)Nc1cccc(NC(=O)CSc2cn(CC(=O)N3CCCC3)c3ccccc23)c1,inactive,
CCOC(=O)c1cnc(SCC(=O)Nc2ccccc2C(=O)OC)nc1N,22.4 µM (active),
COc1ccc(-c2cc(C(F)(F)F)nc(S(C)(=O)=O)n2)cc1OC,10 µM (active),
CN(C)NC(=O)c1csnc1-c1c(Cl)cccc1Cl,inactive,
Cc1cc(C)c(NC(=O)c2cc3sc(Cl)cc3n2C)c(C)c1,inactive,
Cc1cc(Br)ccc1NC(=O)Cn1cnc2sc(C)c(S(=O)(=O)N3CCN(C)CC3)c2c1=O,inactive,
COc1ccc(NC(=O)CSc2nccn2C2CCCC2)cc1OC,inactive,
O=C(Nc1ccc(OC(F)(F)F)cc1)c1cc2c(=O)n3ccccc3nc2s1,inactive,
O=C(CSc1nn(-c2ccc(F)cc2)c(=S)s1)NC1CCS(=O)(=O)C1 (stereo not given),inactive,
